The source of these data is ChEMBL document CHEMBL3433997, “St. Jude Leishmania screening dataset” (2016).

“And” between values parts separate entries of the source, which are not always exact repeats. Equal values may be shown once.

This experiment deals with Glucose transporter (Leishmania mexicana) (UniProt O61059). The experiment in a line: ST_JUDE_LEISH: Cytotoxicity at 2uM final concentration against transgenic Leishmania Mexicana promastigotes LmGT2 that are glucose transport deficient and complemented with the L. Mexicana glucose transporter 2. Activity is measured by DNA content using SYBR green in vitro. In kind it is functional.
For `O=C(Nc1ccc(-c2cccc(-c3nc4cc(F)ccc4[nH]3)c2)cc1)Nc1ccc(Cl)c(Cl)c1`, the inhibition worked out at 3.36%.
For the molecule `COc1ccc2c(=O)c(I)c(C)[nH]c2c1`, the inhibition was -3.12%.
Take `CCN(CC)CCN(Cc1ccc(-c2ccc(C(F)(F)F)cc2)cc1)C(=O)Cn1c(CCc2cccc(F)c2F)nc(=O)c2sccc21`: the inhibition is -0.22%.
In the case of `O=C(NC(=S)Nc1cc(C(F)(F)F)cc(C(F)(F)F)c1)c1ccc(Cl)cc1`, the inhibition was -0.06%.
Consider `CNC(=O)c1ccc2nc(-c3ccc(-c4ccccc4)cc3)n(CC3CCN(CC4CCCC4)CC3)c2c1`, for which the inhibition was found to be 1.13%.
With `Cc1cccc2nc(-c3cccc(-c4cccc(NC(=O)c5cn(C)c(=O)n5C)c4)c3)[nH]c12`, the inhibition was -0.64%.
In the case of `COc1cc(NC(=O)/C=C/c2ccccc2OC(F)(F)F)cc(OCCN2CCN(CCN3CCOCC3)CC2)c1`, the inhibition was 2.34%.
For `CCCC1(NC[C@@H](O)[C@H](Cc2ccccc2)NC(=O)c2cc(NCC)cc(N3CCCCS3(=O)=O)c2)CCC1` the value was 2.83%.
Take `CCNc1cc(C(=O)N[C@@H](Cc2ccccc2)[C@H](O)CNC2CC3CCC2C3)cc(N2CCCCS2(=O)=O)c1` (stereo not given in full): the inhibition was -3.22%.
In the case of `CCC(C(=O)Nc1ccccc1)n1nc(-c2ccc(C)c(S(=O)(=O)N3CCCCC3)c2)ccc1=O` (stereo not given), the inhibition stood at 4.74%.
For `COc1ccc(S(=O)(=O)N2CCC(NS(=O)(=O)c3ccc(F)cc3)CC2)cc1` the value was 3.69%; for `CC1(C)CCCN(C(=O)c2cccc(-n3nc(-c4ccc(Cl)cc4)cc3N)c2)C1`, 2.07%; for `CCCC(C)Nc1nc(C)cc(N[C@@H](Cc2ccccc2)C(=O)NCCOc2ccccc2)n1` (stereo not given in full), 1.16%.
For `CCCCOc1ccc(-c2nc3ccccc3[nH]2)cc1`, the inhibition was 2.74%.
Regarding `Cc1cc(N(CCO)CCCN2CCCCC2)nc(Nc2ccc(Cl)cc2)n1`, the inhibition is 2.41%.
As to `COc1ccc(-c2cc(NCc3ccc(-n4ccnc4)cc3)nc(Nc3ccccc3)n2)cc1`, the inhibition turned out to be 1.83%.
`CC(C)N1CCC(N(Cc2ccc(-c3ccc(Cl)cc3)cc2)C(=O)Cn2c(CCc3cccc(F)c3F)nc(=O)c3ccccc32)CC1`: the inhibition came out at 3.03%.
In the case of `CC(=O)NCCNc1nccc(N2CCc3ncnc(Nc4ccc(OCc5ccccn5)c(Cl)c4)c3C2)n1`, the inhibition turned out to be 1.9%.
On to `CC(CC1CCCCC1)NCc1ccccc1OCCC(=O)N1CCCC1C(N)=O` (stereo not given), for which the inhibition worked out at 0.2%.
For the molecule `CN(Cc1cnc2nc(N)nc(N)c2n1)c1ccc(C(=O)N[C@@H](CCC(=O)O)C(=O)O)cc1`, the inhibition is -0.37% and 1.34% and 3.42%.
Turning to `CC(C)CCNCc1ccc(OCc2cccc(C(=O)Nc3ccccc3)c2)c(I)c1`, the inhibition is 1.47%.
For the molecule `O=C(Nc1ccccc1)Nc1cccc(-c2nn3c(OCCN4CCCC4)cccc3c2-c2ccncc2)c1`, the inhibition was 6.34%.
With `CC(C)c1ccc(CN2CCC(CNC(=O)c3cc(-c4ccc(N(C)C)cc4)cs3)C2)cc1` (stereo not given), the inhibition was found to be 2.27%.
On to `Nc1c2ccccc2nc2cc(Cl)ccc12`, for which the inhibition stood at 1.91%.
Turning to `CCC(=O)Oc1ccc(NC(=O)c2cccc(OC)c2)cc1`, the inhibition was 1.69%.
For `CC(=O)Nc1ccc2[nH]cc(C3CCN(CC4CCC(NC(=O)/C=C/c5ccccc5Cl)CC4)CC3)c2n1` (stereo not given), the inhibition was 6.59%.
As to `Cc1cccc2nc(-c3cccc(-c4cccc(NC(=O)NCc5ccccc5)c4)c3)[nH]c12`, the inhibition is -4.27%.
For `NS(=O)(=O)c1cccc(-c2ccc3nccc(-c4cccc(S(N)(=O)=O)c4)c3c2)c1` the value was -1.04%; for `COc1ccc2ccccc2c1C=NNc1ccnc2cc(Cl)ccc12`, 1.17%.
`CC(=O)Nc1cccc(C(=O)Nc2cccc(-c3ccc(-c4nc5cccc(C)c5[nH]4)cc3)c2)c1`: the inhibition stood at 4.99%.
As for `O=S(=O)(Nc1ccc(CCN2CCCCC2CCN2CCCC2)cc1)c1cccc2cccnc12` (stereo not given), the inhibition was found to be 2.15%.
As for `Cc1ccc(C(=O)N2CCc3cc4nccc(N5CCN6CCC[C@H]6C5)c4cc32)cc1`, the inhibition turned out to be 1.55%.
As for `CC(C)CNCc1ccc(-c2ccc(CN(CCCN3CCN(C)CC3)C(=O)CCC3CCCC3)cc2)cc1`, the inhibition came out at 3.97%.
Take `NC1CCN(CCNCc2cccc(-c3ccc(-c4nc5cc(F)ccc5[nH]4)cc3)c2)C1` (stereo not given): the inhibition came out at 6.13%.
The figure for `O=c1cc(NCCCNCc2cc3ccccc3s2)[nH]c2ccccc12` is 3.82%; for `COc1ccc(O)c(C(=O)c2cc(C#N)c(=O)n(-c3ccc(Oc4ccccc4)cc3)c2)c1` it is 9.41%; for `CN(c1ccccc1)S(=O)(=O)c1cccc(NC(=O)c2ccc(-n3ccnc3)c([N+](=O)[O-])c2)c1` it is 0.73%.
For `CCCC(=O)Nc1ccc(OCCCN(Cc2ccccc2F)c2ccc(C#N)c(C(F)(F)F)c2)cc1`, the inhibition amounted to 0.71%.
With `O=C(/C=C/c1ccc(C(F)(F)F)cc1)NCCCCCN1CCCN(C(=O)Nc2ccc(F)c(Cl)c2)CC1`, the inhibition turned out to be 0.39%.
As for `COc1ccc(Nc2nc(NCc3cccc(NS(C)(=O)=O)c3)cc(-c3ccc(OC)cc3)n2)cc1`, the inhibition came out at 1.09%.

As a reminder, the inhibition is the drop in the measured response relative to a control, in per cent.
